Compound activity (PubChem)
EBV LMP1 NFkB: reduces LMP1-driven NF-kappaB luciferase signal; AID 504558; inhibition, % at 12.5 µM; LMP1-induced NF-kappaB luciferase reporter cells, luminescence; 350,000 tested, 0.69% active; in the data active = inhibition above about 41%
TWEAK-Fn14 inh: inhibitors of TWEAK-Fn14 interaction signaling | TWEAK-stimulated Fn14 reporter cells, luciferase luminescence, 8 h | inhibition, % at 10 µM | 360,000 tested, 2% active | AID 1159606; in the data active = inhibition above about 50%
HSF1 inhib: HSF1 inhibition. NIH3T3-HGL HSE-luciferase, MG132-induced, luminescence 8 h; hits give low values. activity change, negative = inhibition, % at 7.5 µM (by protocol). 300,000 tested, 0.77% active;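 active = more than half of replicate wells show activity change below -50%, luminescence cut by over half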;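 note: luciferase reports HSF-1 transcriptional activity via heat shock element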
HSF-1 act: increases HSF-1 driven luciferase reporter signal; NIH3T3-HGL HSF-1 luciferase reporter, MG132, 8 h; 100% = twice DMSO control signal; activation, % at 9 µM; 300,000 tested, 1.7% active; AID 504408;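 active = mean replicate activation of at least 50% with a set share of replicates each reaching 50%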
HSP90 refold inh: inhibitors of HSP90 luciferase refolding in rabbit reticulocyte lysate. luciferase refolding luminescence, 3 h. inhibition, % at 5.6 µM. 290,000 tested, 0.91% active. AID 1789;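 active = inhibition above the screen-wide mean plus 3 SD, computed separately per campaign, cut at about 16% in these data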;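 note: inhibitors lower the luminescence because luciferase stays unfolded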
TROY NFkB inh: blocks TROY-dependent signaling in reporter cells; Q293 LMP1-TROYcd NF-kB luciferase reporter, 4 h; inhibition, % at 10 µM; 360,000 tested, 0.98% active; AID 1347056;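 active = compounds whose plate-normalised and pattern-corrected inhibition of the luciferase reporter signal at the single screening dose is 50% or more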
Large screens that a line does not name were inactive. An excerpt weighted towards active compounds, which were near 4.7% of everything screened.

CC(=O)Oc1[nH]c(=O)c2cccc3c2c1CCC3	none (no result: HSF1 inhib, HSF-1 act, HSP90 refold inh)
O=C(COC(=O)C1CC(=O)N(c2ccc3c(c2)OCCO3)C1)Nc1ccc2c(c1)CCC2 (stereo not given)	TWEAK-Fn14 inh 65 (no result: HSF1 inhib, HSF-1 act)
CCCCCCCCC1=NCCc2c1[nH]c1ccccc21	none
COc1cc(/C=N/N2CCOCC2)ccc1OCc1ccc(Cl)cc1	HSF-1 act 80
O=C(/C=C1\NC2(CCCC2)Cc2ccccc21)C(=O)N/N=C/c1ccccc1O	EBV LMP1 NFkB 44
CCOc1ccc(-c2nnc(SCc3nc4ccccc4[nH]3)n2N)cc1	HSF-1 act 63
Cc1ccc2c(c1)c(C)c(C)n2CC(O)Cn1nc(C)cc1C (stereo not given)	none
COc1ccc(C(=O)Nc2cccc3c2CCCC3)cc1	none
Brc1ccc2nc(C3CCCCC3)c(Cc3ccsc3)n2c1	none (no result: EBV LMP1 NFkB, HSF1 inhib, HSF-1 act, HSP90 refold inh)
Cc1cc(C)c2c(CN3CCN(c4ccccc4F)CC3)cc(=O)oc2c1	none (no result: EBV LMP1 NFkB, HSF1 inhib, HSF-1 act, HSP90 refold inh)
COc1cccc2c1C(CCCC(=O)O)CCC2 (stereo not given)	none (no result: HSF1 inhib, HSF-1 act, HSP90 refold inh)
Cc1ccc(NS(=O)(=O)c2cc(NC(=O)c3ccc4c(c3)NC(=O)CS4)ccc2Cl)c(C)c1	TWEAK-Fn14 inh 66.3
CCC(c1nnnn1Cc1ccco1)N(Cc1ccccc1OC)Cc1cc2cc(C)ccc2[nH]c1=O (stereo not given)	HSF-1 act 89
CC(C)(C)c1cccc(/C=N/O)c1O	HSF-1 act 66
NNC(=O)c1nn(-c2ccc(Cl)cc2)cc1O	HSF1 inhib -70
CC(C)c1ccc(-n2c(-c3ccccc3)c[n+]3c2CCc2ccccc2-3)cc1	TWEAK-Fn14 inh 84.2, TROY NFkB inh 58.9
CC(=O)NCCNC(=O)Cn1nnc(-c2ccccc2)c1COc1ccc2ccccc2c1	none (no result: EBV LMP1 NFkB, HSF1 inhib, HSF-1 act, HSP90 refold inh)
O=C(NCCC1CCCCN1S(=O)(=O)c1ccc(F)cc1)C(=O)Nc1ccccc1F (stereo not given)	HSF1 inhib -67.5 (no result: HSP90 refold inh)
CCc1ccccc1NC(=O)COc1cccc2ccc(C)nc12	HSF1 inhib -77
COc1ccc(NC(=O)N(Cc2cc3ccc(OC)cc3[nH]c2=O)CC2CCCO2)cc1 (stereo not given)	none
CC(=O)NCCc1ccc(C(=O)COC(=O)C2CCCCC2)cc1	TWEAK-Fn14 inh 90, TROY NFkB inh 86 (no result: HSP90 refold inh)
Nc1c(C(=O)c2ccccc2)oc2ccc(Br)cc12	HSF-1 act 63
O=C(Nc1ccc(Cl)cc1)Nc1nnc(-c2ccncc2)s1	TWEAK-Fn14 inh 81.1
O=C(CSc1nnc(-c2ccccc2)o1)Nc1ccccc1F	EBV LMP1 NFkB 53, TWEAK-Fn14 inh 57
CC(=O)OCCNc1cc(Sc2nc3ccccc3[nH]2)c2nonc2c1[N+](=O)[O-]	none
NC(=O)CSC1=N/C(=C\c2ccco2)C(=O)N1c1ccc(OC(F)F)cc1	HSF-1 act 72
O=C(Nc1ccccc1)N1CCc2ccccc2C1	none
O=C(Nc1cccc(-c2nnn(CC(=O)N3CCc4ccccc4C3)n2)c1)C1CCC1	none
O=C(CCn1c(=S)[nH]c2cc3c(cc2c1=O)OCO3)NCCc1ccccc1Cl	none (no result: HSF1 inhib, HSF-1 act, HSP90 refold inh)
Cc1ccc(C(=O)NC(=S)c2c(C)cc3ccccn23)cc1	none (no result: HSF1 inhib, HSF-1 act, HSP90 refold inh)
CCOC(=O)c1c(C)[nH]c(C)c1C(=O)COc1ncnc2cc([N+](=O)[O-])ccc12	HSF-1 act 66
O=C(/C=C/c1ccccc1Cl)NCc1ccccc1	none
COc1ccccc1NC(=O)N(Cc1ccco1)Cc1cc2ccc(C)c(C)c2[nH]c1=O	HSF-1 act 108
Cn1c(Cc2ccccc2)nc(=O)c2ccccc21	none (no result: EBV LMP1 NFkB, HSF1 inhib, HSF-1 act, HSP90 refold inh)
CCc1c(C)nc(SCC(=O)Nc2ccc(Br)cc2)[nH]c1=O	none
CC(C)C[C@@H](CN1CCC[C@H]1CN1C(=O)C(=O)NC[C@@H]1Cc1ccccc1)N1C[C@H](Cc2ccc(O)cc2)N(CC2CCCCCC2)C(=O)C1=O	none (no result: EBV LMP1 NFkB, HSF1 inhib, HSF-1 act, HSP90 refold inh)
O=C(CSc1cccc[n+]1[O-])c1cc2ccccc2o1	HSF-1 act 192
O=C(NN1CCCCC1)c1cccc(COc2ccc(Cl)cc2)c1	none
CC(C)Oc1ccc(CN2CCC2(C)C(=O)Nc2cccc(Oc3ccccc3)c2)cc1 (stereo not given)	none (no result: EBV LMP1 NFkB, HSF1 inhib, HSF-1 act, HSP90 refold inh)
COc1ccc(C2CC(=O)C3=C(C2)Nc2ncnn2C3c2ccccc2C)cc1 (stereo not given)	none
CCCCCc1ccc(OCCC[n+]2ccccc2)c(CCCCC)c1	TWEAK-Fn14 inh 67
COc1ccc2nc(NC(=O)c3ccccc3O)sc2c1	HSF-1 act 103
O=C(CNC(=O)OCc1ccccc1)NCC(=O)NC(Cc1c[nH]c2ccccc12)C(=O)O (stereo not given)	TROY NFkB inh 51 (no result: EBV LMP1 NFkB, HSF1 inhib, HSF-1 act, HSP90 refold inh)
COc1ccc2[nH]c(=O)c(CN(Cc3ccco3)C(c3nnnn3Cc3ccccc3)C(C)C)cc2c1 (stereo not given)	none
CN1C[C@@H](CO)O[C@@H](n2cnc3c(N4CCOCC4)ncnc32)C1	none (no result: EBV LMP1 NFkB, HSF1 inhib, HSF-1 act, HSP90 refold inh)
O=C(O)CCSc1nc2ccccc2s1	TWEAK-Fn14 inh 91.6, HSF1 inhib -63.5, TROY NFkB inh 68.6
COc1ccc(CN2CC[C@@H]3CN(C(C)=O)[C@H](c4ccccc4Br)C[C@@H]32)cc1	none (no result: EBV LMP1 NFkB, HSF1 inhib, HSF-1 act, HSP90 refold inh)
C/C(CC(=O)Nc1ccc2ccccc2c1)=N\NC(=O)c1cnccn1	HSF-1 act 74
COc1cccc(CNC(=O)[C@@H]2CCCN2C(=O)[C@H]2CCCCN2C(=O)c2cccs2)c1	none (no result: EBV LMP1 NFkB, HSF1 inhib, HSF-1 act, HSP90 refold inh)
O=C(Nc1ccc2ccccc2n1)c1ccccc1Cl	HSF-1 act 61
Cc1cc(C(=O)NCCC2=CCCCC2)ccc1[N+](=O)[O-]	HSF-1 act 58
CCCCCCCCCn1c2c(c(=N)c3c1CCC3)CCCC2	TWEAK-Fn14 inh 57, TROY NFkB inh 51
O=C(CCc1nc(-c2ccccc2F)no1)Nc1ccc(Oc2ccccc2)cc1	TWEAK-Fn14 inh 52.5
CC(=NNC(=S)SCc1ccccc1)c1ccccn1	HSF1 inhib 95, HSF-1 act 95 (no result: HSP90 refold inh)
Cc1cnc(NC(=O)CSc2ccc(Cl)cc2)s1	none
CCCNC(=O)C1(C)CCN(C(=O)c2cccc(C(F)(F)F)c2)C1 (stereo not given)	none (no result: EBV LMP1 NFkB, HSF1 inhib, HSF-1 act, HSP90 refold inh)
Fc1cccc(Cc2c(-c3ccccc3)nc3c(Cl)cc(C(F)(F)F)cn23)c1	none (no result: EBV LMP1 NFkB, HSF1 inhib, HSF-1 act, HSP90 refold inh)
COc1ccc(OC)c(NC(=O)C2(C)CCN2C(=O)CC2CC2)c1 (stereo not given)	none (no result: EBV LMP1 NFkB, HSF1 inhib, HSF-1 act, HSP90 refold inh)
Cc1ccc(C2=NC(C(F)(F)F)(C(F)(F)F)c3c(n(-c4ccc(F)cc4)c(=O)[nH]c3=O)N2)cc1	none
